# ELG1 genotox – induces genotoxicity in HEK293T cells with luciferase-tagged ELG1 | HEK293T ELG1-luciferase reporter, luminescence, 16 h | Potency, µM (series often up to 46 µM), actives largely listed as activators | 1.3% of 330,000 active | AID 504466; note: nearly all actives have a fitted effect of over 60% in size
#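 16 hr compound incubation (37 °C, 5% CO2) of HEK293T cells carrying luciferase-tagged ELG1; luciferase then measured by ONE-Glo luminescence after 30 min at RT.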
# NPC1 promoter act – activates the NPC1 promoter; AID 485313; Potency, µM (highest dose often 9.22 µM), hits mostly activators; Huh7 NPC1 promoter luciferase reporter, 24 h; 2.4% of 320,000 active; note: nearly all actives have a fitted effect of over 60% in size
#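 Luminescence from an NPC1 promoter-driven luciferase reporter in stably transfected Huh7 cells was measured after 24 h compound treatment at 37 °C, followed by 10 min ambient incubation with luciferase detection reagent.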
# Rab9 promoter act – activates the Rab9 promoter; Huh7 Rab9 promoter-luciferase reporter, luminescence, 24 h; AID 485297; 2.8% of 320,000 active; Potency, µM (top dose mostly 9.22 µM), most hits filed as activators; note: nearly all actives have a fitted effect of over 60% in size
#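 Using Huh7 cells stably transfected with Rab9 promoter–luciferase, compounds were incubated 24 h at 37 °C, 5% CO2; luciferase luminescence was read 10 min after reagent addition.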
# FLuc modulator – inhibits or activates purified firefly luciferase, miR-21 counter-screen | 6.9% of 360,000 active | Potency, µM (series often up to 57.5 µM), usual class: inhibitors | P08659 | purified FLuc, Km substrates, luminescence inhibition; note: nearly all actives have a fitted effect of over 55% in size
# Target sequence (P08659 whole entry, looked up): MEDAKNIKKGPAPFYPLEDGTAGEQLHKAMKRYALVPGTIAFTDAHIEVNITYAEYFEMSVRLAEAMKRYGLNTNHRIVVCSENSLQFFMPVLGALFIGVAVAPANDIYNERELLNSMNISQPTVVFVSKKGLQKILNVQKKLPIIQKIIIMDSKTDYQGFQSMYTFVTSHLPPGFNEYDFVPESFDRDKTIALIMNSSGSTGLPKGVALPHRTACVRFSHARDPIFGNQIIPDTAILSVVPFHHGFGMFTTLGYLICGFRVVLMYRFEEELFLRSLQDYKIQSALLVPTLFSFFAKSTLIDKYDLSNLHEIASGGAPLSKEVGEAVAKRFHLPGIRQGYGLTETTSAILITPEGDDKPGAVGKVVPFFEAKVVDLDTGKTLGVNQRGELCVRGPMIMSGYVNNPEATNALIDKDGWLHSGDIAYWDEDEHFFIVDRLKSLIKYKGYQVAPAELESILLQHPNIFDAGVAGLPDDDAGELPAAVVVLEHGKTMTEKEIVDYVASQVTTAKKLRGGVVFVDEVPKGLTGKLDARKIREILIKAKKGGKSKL
#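 Purified P. pyralis luciferase, 10 nM final, with Km-level 10 uM D-luciferin and 10 uM ATP in 50 mM Tris acetate pH 7.5, 10 mM Mg acetate, 0.01% Tween-20, 0.05% BSA; 6-point qHTS titration about 60 µM downward; luminescence read.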
# KinaseGlo FLuc – blocks Kinase-Glo luciferase, a counter-screen artifact | Q27757 | Kinase-Glo luciferase, ATP luminescence, 8 min | Potency, µM (titrated, usually from 38.3 µM), actives largely listed as inhibitors | 0.28% of 200,000 active | AID 1379; note: nearly all actives have a fitted effect of over 60% in size
#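 Luminescence was the read-out, taken after 8-minute incubation at ambient temperature. Luciferase turned over luciferin with 10 uM ATP in imidazole pH 7.2 buffer containing KCl, MgCl2, Tween 20 and BSA.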
# SMN2 splice up – enhancers of SMN2 splice variant expression; HEK293 SMN2-luciferase splicing reporter, luminescence, 30-36 h; 2.8% of 210,000 active; Potency, µM (series often up to 46.1 µM), most hits filed as activators; note: nearly all actives have a fitted effect of over 55% in size
#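 qHTS luciferase splicing reporter: luminescence rises when SMN2 exon 7 is included in transfected HEK293 cells. Compound exposure lasted 30-36 h at 37C, with 4.5 mM final sodium butyrate as control, followed by a ONE-Glo read.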
# Numbers stand for hits; 0 = inactive; ? = inconclusive; - = not tested or not shown; [ ] = dose if it differs, or a comment. An excerpt weighted towards active compounds, which were near 7.5% of everything screened. Calls come from the whole dose curve; as a rule, active = well fitted curve in the direction sought with a large enough effect; inconclusive = small, poorly fitted or top-dose-only effect, or another doubt; inactive = no such curve, though single readings can be large; an effect the other way counts as inactive or inconclusive.
SMILES,ELG1 genotox,NPC1 promoter act,Rab9 promoter act,FLuc modulator,KinaseGlo FLuc,SMN2 splice up
CCN1CCN(Cc2ccc(NC(=O)Nc3ccccc3)cc2)CC1,6.5µM,2.8µM,1.4µM,6µM,0,0
Nc1c(-c2ccccc2)cnn1-c1ccccc1,?,3.16µM,3.55µM,10.7µM,-,-
COc1cc(C)c(C)cc1S(=O)(=O)Nc1cccc(-c2ccc(N3CCOCC3)nn2)c1,-,-,-,26.9µM,-,-
O=C(COc1ccc2ccccc2c1Br)N1CCCC1,?,0,?,?,-,-
CCOC(=O)N/N=C/C=C/c1ccccc1,?,?,?,?,0,11µM
Cc1nnc(SCc2nnc(-c3ccccc3Br)o2)n1-c1ccccc1,0,0,0,0,0,0
O=C(O)c1ccc2nc(CO)[nH]c2c1,?,0,0,?,0,0
O=C(NC1CCCC1)c1cc(-c2cccs2)on1,9.2µM,1.6µM,2µM,4.8µM,0,?
COc1ccc(C(=O)N2CCCC(C(=O)O)C2)c2ccccc12 (centres undefined),0,0,0,0,-,-
COc1ccc(S(=O)(=O)Nc2cc(-c3cn4ccc(C)cc4n3)ccc2C)cc1OC,-,-,-,15.1µM,-,0
COC(=O)N1[C@H]2CC[C@@]3(C)C=C(C)O[C@]1(C)C3c1ccccc12,-,-,-,-,0,0
Cc1cc(C)cc(S(=O)(=O)c2cn(C)c3cc(N4CCN(C)CC4)c(F)cc3c2=O)c1,0,0,0,0,-,-
CCc1ccc(-c2ccc(C(=O)Oc3ccc(Br)cc3)cc2)nc1,-,-,-,0,-,0
COc1cc(-c2nc(-c3cccc(Cl)c3)c(-c3ccccc3)[nH]2)cc(OC)c1OC,-,-,-,0,-,0
O=C(Nc1cccc(C(F)(F)F)c1)c1noc2c1CCc1ccccc1-2,-,-,-,?,-,0
O=C(NC(=S)Nc1ccccn1)c1cncc(Br)c1,0,?,?,15.1µM,0,0
COc1ccc(OC)c2c1C(=O)c1ccccc1C2=O,0,0,0,0,0,0
CCOc1ccc(CNc2nc3nc(C)c(Cc4ccccc4)c(=O)n3[nH]2)cc1,-,-,-,0,-,0
CCOC(=O)c1c(C)oc2c1c1c(c3ccccc32)OCN(CCCC(=O)O)C1,?,?,?,19µM,-,-
COc1ccc(NC(=O)CSc2nnc(-c3ccncc3)o2)c([N+](=O)[O-])c1,0,0,0,0,-,-
Cn1c(N)c(C(=O)CSc2nnc(C3CC3)n2Cc2ccccc2)c(=O)[nH]c1=O,0,0,0,-,-,-
COc1ccc(CNC(=O)C2CCN(S(=O)(=O)c3c(C)noc3/C=C/c3ccccc3F)CC2)cc1,-,-,-,0,-,-
CCCCC/C=C\C\C=C/C=C/C=C/[C@@H](SCC(N)C(=O)O)[C@@H](O)CCCC(=O)O (some centres undefined),-,-,-,-,0,0
Cc1cc(C(=O)Cn2ncc(Cl)c(Cl)c2=O)c(C)n1CC(F)(F)F,0,0,0,15µM,0,?
CNC(=O)COC(=O)/C=C/c1cn(-c2ccccc2)nc1-c1ccc2c(c1)OCCO2,0,0,0,0,0,0
SMILES,ELG1 genotox,NPC1 promoter act,Rab9 promoter act,FLuc modulator,KinaseGlo FLuc,SMN2 splice up
COc1cccc(/C=C2\SC(=S)N(CCCC(=O)Nc3ccc(C(=O)O)cc3)C2=O)c1,0,0,0,21µM,-,-
C=C1C(c2ccc(C)cc2)=CCc2cc(C)cc(C)c21,-,-,-,-,-,14.1µM
O=C(Nc1ccc(-n2cnnn2)cc1)c1cn2ccccc2n1,?,1.6µM,1.6µM,?,-,-
CCOC(=O)Cc1csc(NC(=O)c2cccc(OC)c2)n1,0,0,0,?,0,0
N#Cc1ccc(CN2CCCC3(CCN(C(=O)c4cccc(F)c4)CC3)C2)cc1,-,-,-,-,0,0
CC(=O)Nc1ccc(S(=O)(=O)Nc2nc3cc4c(cc3nc2Cl)OCCO4)cc1,0,0,0,19µM,-,-
O=C(Cn1cnc([N+](=O)[O-])n1)c1ccc(O)c(O)c1,0,0,0,0,-,-
CCc1ccc(-n2nc(CO)c(C(=O)NCc3ccccn3)n2)cc1,-,-,-,?,-,0
COc1ccc(-c2nc(Cc3ccc(Cl)cc3)no2)cc1OC,0,0,0,0,0,0
CCCCN(Cc1ccco1)C(=O)Cn1ncc2c([nH]c3ccccc32)c1=O,-,-,-,0,-,-
Cc1ccc(NC(=O)c2ccc([N+](=O)[O-])o2)cc1C,0,0,?,21µM,0,0
